3T3 cytotox: Cytotoxic Profiling in NIH 3T3 Cell Line of Diverse Libraries Using Quantitative High-Throughput Screening; NIH 3T3 viability, CellTiter-Glo ATP luminescence, 48-72 h; Potency, µM (titrated, usually from 96.7 µM), usual class: inhibitors; 94,000 tested, 4.3% active; note: nearly all actives have a fitted effect of over 55% in size
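Cytotoxicity was measured by CellTiter-Glo ATP luminescence after 48 or 72 h compound exposure at 37 °C. Mouse NIH 3T3 fibroblasts were seeded at 400 cells/well and dosed by 23 nL pin transfer.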
NPR1 antag: Natriuretic polypeptide receptor (hNpr1) antagonism - Primary qHTS. Atrial natriuretic peptide receptor 1 (Homo sapiens), P16066. HEK293 hNpr1 GloSensor cGMP, ANP-stimulated luminescence. Potency, µM (titrated, usually from 46.3 µM), most hits filed as inhibitors. 76,000 tested, 1.6% active. AID 1347048, 2019; calls by dose curve; note: nearly all actives have a fitted effect of over 60% in size
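HEK293 cells stably expressing human Npr1 and cGMP GloSensor pGS-40F, loaded 2 h with 2% GloSensor reagent, given compound 30 min at room temperature. Luminescence read before and 20 min after 0.1 nM hNppA.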
Luciferase inh: Firefly luciferase inhibition profiling of diverse chemical library using quantitative high-throughput screening. Potency, µM (titrated, usually from 115 µM), actives largely listed as inhibitors. 76,000 tested, 2.5% active. AID 1347043, 2019. purified P. pyralis luciferase, luminescence, biochemical; note: nearly all actives have a fitted effect of over 65% in size
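Luminescence read by CCD imager after adding enzyme (10nM final) to wells holding compound, titrated in qHTS. Substrates 10uM each D-luciferin and ATP; buffer 50mM Tris acetate pH 7.5, 10mM Mg acetate, Tween-20, BSA.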
GPT2 inhibitor: Primary qHTS assay for inhibitors of Glutamate pyruvate transaminase 2 (GPT2); Alanine aminotransferase 2 (Homo sapiens), Q8TD30; Potency, µM (highest dose often 57.7 µM), most hits filed as inhibitors; 100,000 tested, 0.25% active; Recombinant GPT2, coupled pyruvate oxidase/HRP Amplex Red fluorescence; note: nearly all actives have a fitted effect of over 60% in size
Target sequence (Q8TD30 whole entry, looked up): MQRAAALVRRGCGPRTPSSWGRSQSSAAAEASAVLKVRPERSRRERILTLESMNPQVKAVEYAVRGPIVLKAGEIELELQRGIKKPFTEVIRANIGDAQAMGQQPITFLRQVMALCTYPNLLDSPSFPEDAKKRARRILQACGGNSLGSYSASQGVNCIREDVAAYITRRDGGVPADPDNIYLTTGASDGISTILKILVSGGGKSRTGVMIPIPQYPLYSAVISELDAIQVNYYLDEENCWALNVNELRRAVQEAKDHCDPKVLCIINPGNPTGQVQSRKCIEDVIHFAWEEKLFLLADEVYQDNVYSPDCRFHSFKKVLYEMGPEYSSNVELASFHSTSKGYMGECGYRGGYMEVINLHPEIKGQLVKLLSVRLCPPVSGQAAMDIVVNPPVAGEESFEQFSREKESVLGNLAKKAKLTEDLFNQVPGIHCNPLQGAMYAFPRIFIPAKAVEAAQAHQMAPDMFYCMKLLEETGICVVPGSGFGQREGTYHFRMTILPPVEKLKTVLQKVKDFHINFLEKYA
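Fluorescence of coupled pyruvate oxidase/HRP/Amplex Red system (50uM Amplex, 30 min, dark) reports pyruvate formed by GPT2. Enzyme reaction: 10ng/uL GPT2, 2mM L-alanine, 250uM a-KG, 30 min room temperature, pH 7.5; 50uM AOA control.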
HEK293 tox: Cytotoxic Profiling in HEK 293 Cell Line of Diverse Libraries Using Quantitative High-Throughput Screening. HEK 293 viability, ATP luminescence (CellTiter-Glo), 48-72 h. Potency, µM (doses to about 115 µM), hits mostly inhibitors. 94,000 tested, 6.6% active. AID 1345083, 2018; note: nearly all actives have a fitted effect of over 60% in size
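ATP-coupled CellTiter-Glo luminescence served as viability read-out, recorded 10 min after reagent addition at room temperature. HEK 293 cells, 250 cells/well, had been incubated with pintool-transferred compound for 48 or 72 hr at 37 degree Celsius.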
NPR1 antag cnf: Natriuretic polypeptide receptor (hNpr1) antagonism - Confirmation; Potency, µM (titrated, usually from 57.6 µM), actives largely listed as inhibitors; 1,400 tested, 76% active; HEK293 hNpr1 cGMP GloSensor luminescence, ANP-stimulated; AID 1347044, 2019; shares compounds with NPR1 antag; calls by dose curve; note: nearly all actives have a fitted effect of over 70% in size
NPR2 antag: Natriuretic polypeptide receptor (hNpr2) antagonism - Subtype selectivity assay. HEK293 hNpr2 GloSensor cGMP luminescence, CNP-stimulated. shares compounds with NPR1 antag. AID 1347046, 2019. Potency, µM (top dose mostly 57.6 µM), actives largely listed as inhibitors. 1,400 tested, 67% active; calls by dose curve; note: nearly all actives have a fitted effect of over 70% in size
FLuc counter: Natriuretic polypeptide receptor (hNpr1) antagonism - Confirmation firefly luciferase (FLuc) inhibition counterscreen; Potency, µM (highest dose often 57.6 µM), most hits filed as inhibitors; purified FLuc enzyme, luminescence, Km substrate; 1,400 tested, 0.7% active; shares compounds with NPR1 antag; AID 1347047, 2019
GloSensor cGMP: Natriuretic polypeptide receptor (hNpr1) antagonism - Counterscreen GloSensor control cell line; shares compounds with NPR1 antag; HEK293 GloSensor cGMP, SNP-stimulated, luminescence; Potency, µM (doses to about 57.6 µM), usual class: inhibitors; 1,400 tested, 69% active; AID 1347051, 2019; calls by dose curve; note: nearly all actives have a fitted effect of over 70% in size
A number is an active result; – = inactive; ? = inconclusive; · = not tested or not shown; ! = not active in a repeat; [ ] = another dose, or the depositor's remark. In the library only some 10% were active in any assay of this set; here they are far more common. Unless noted, calls come from the whole dose curve; as a rule, active = well fitted curve in the direction sought with a large enough effect; inconclusive = small, poorly fitted or top-dose-only effect, or another doubt; inactive = no such curve, though single readings can be large; an effect the other way counts as inactive or inconclusive.

SMILES | 3T3 cytotox | NPR1 antag | Luciferase inh | GPT2 inhibitor | HEK293 tox | NPR1 antag cnf | NPR2 antag | FLuc counter | GloSensor cGMP
Cc1nn2c(c1-c1ccccc1Oc1ccccc1)N(C(=O)COc1ccccc1)CCC2 | ? | ? | – | – | 79.4µM | 31.4µM | 22.2µM | – | ?
COc1ccc([C@@H]2CN(c3nnnn3-c3ccccc3)C[C@H]2NC(C)=O)cc1 | – | ? | – | – | – | ? | ? | – | –
O=C(NCC(F)(F)F)C1CCCN(c2nccc(Nc3ccccc3F)n2)C1 (stereo unspecified) | ? | · | · | – | ? | · | · | · | ·
O=C(c1ccc(-c2ncc3cnc(-c4cccc(F)c4)cn23)cc1)N1CCc2cccnc21 | 31.6µM | 17.8µM | – | – | 10µM | 14µM | 14µM | – | 17.7µM
COC(=O)[C@@H]1Cc2ncn(Cc3ccc(Cl)cc3)c2CN1C(=O)c1cccs1 | ? | – | – | – | – | – | – | – | –
COc1ccc(C(C)NC(=O)C2CCN(c3cc(C(F)(F)F)ncn3)CC2)cc1 (stereo unspecified) | ? | 16µM | – | – | ? | 24µM | 27µM | – | 22µM
COc1ccc(-c2cc(-c3ccc4c(c3)C(=O)NC4)cn3cncc23)cc1 | ? | – | – | – | ? | · | · | · | ·
O=C(c1ccc[nH]1)N1CCN(C(=O)c2nnn3c2COC(c2ccc(Cl)cc2)C3)CC1 (stereo unspecified) | – | – | – | – | – | · | · | · | ·
CC(NC(=O)C1CCN(c2cc(C(F)(F)F)ncn2)CC1)c1ccc(F)cc1 (stereo unspecified) | ? | – | – | – | ? | · | · | · | ·
CN(C)c1ccc(-n2c(=O)c(C(=O)NCC(F)F)nc3cccnc32)cc1 | – | · | · | – | – | · | · | · | ·
COCC(=O)NC1CCN(Cc2cccc(-c3cccs3)c2)CC1 | ? | · | · | – | ? | · | · | · | ·
O=C(Nc1ccccc1Cl)N1CCC(n2cc(C3CCCC3)nn2)CC1 | – | – | – | – | ? | · | · | · | ·
COc1ccc(C(=O)N2CCC3(CC2)CC(c2cccc(C(F)(F)F)c2)=NO3)cc1 | 22µM! | 11µM | – | – | 35µM! | 24µM | 27µM | –[6.39 µM] | ?
CCc1ccc(NC(=O)C2CCN(c3cc(C(F)(F)F)ncn3)CC2)cc1 | ? | 7.9µM | – | – | ? | 11µM | 11µM | – | 9.7µM
CC(C)c1noc(-c2cn(C3CCN(C(=O)c4ccc(Cl)s4)C3)nn2)n1 (stereo unspecified) | ? | 8.9µM | – | – | ? | 12µM | 12µM | – | 14µM
Cc1ccc(NC(=O)c2cc3n(n2)CC(c2ccc(Cl)cc2)OC3)cc1 (stereo unspecified) | ? | ? | – | – | ? | · | · | · | ·
COc1ccc(C2Cn3nnc(C(=O)N4CCN(C(=O)c5cc(C)ccc5C)CC4)c3CO2)cc1 (stereo unspecified) | ? | ? | – | – | ? | ? | – | – | –
COc1ccc(CN2C(=O)[C@@H]3C[C@@H](CN3Cc3cccs3)Oc3ccccc32)cc1 | ? | ? | – | – | 79µM | ? | ? | – | –
CN(Cc1cccnc1)C1CN(C(=O)c2ccccc2F)C1 | – | · | · | – | – | · | · | · | ·
O=C(NCC1CC1)c1nc2c(o1)CCN(Cc1ccc3c(c1)CCO3)CC2 | ? | 25µM | – | – | ? | 44µM | ? | – | 35µM
COc1ccc(C(=O)N2CCC3(CC2)N=C(c2ccc(Br)cc2)NO3)cc1OC | – | 10µM | – | – | ? | 6.85µM | 10.9µM | – | 6.85µM
CC(C)C(=O)Nc1cc(C2CC2)nn1C | – | · | · | – | – | · | · | · | ·
Cc1ccc(NC(=O)CN2C(=O)NC(c3ccccc3Cl)C3=C2COC3=O)cc1C (stereo unspecified) | ? | – | ? | – | ? | · | · | · | ·
Cc1nn2c(c1-c1ccccc1OCc1ccccc1)N(C(=O)COc1ccccc1)CCC2 | 11.2µM | ? | – | – | 39.8µM | 17.2µM | 12.2µM | – | –
O=C(NCc1cccs1)c1noc(-c2ccc(F)cc2)n1 | ? | – | ? | – | ? | · | · | · | ·
SMILES | 3T3 cytotox | NPR1 antag | Luciferase inh | GPT2 inhibitor | HEK293 tox | NPR1 antag cnf | NPR2 antag | FLuc counter | GloSensor cGMP
CC(C)C(=O)N1CCN(c2nc3c(s2)CC(C(=O)Nc2ccc(Cl)cc2)CC3)CC1 (stereo unspecified) | – | – | – | – | ? | · | · | · | ·
COc1ccc(C2Cn3nnc(C(=O)NC4CCCCCCC4)c3CO2)cc1 (stereo unspecified) | ? | ? | – | – | ? | ? | ? | – | 19.3µM
O=C1COc2ccc(-c3ccoc3)nc2CN1Cc1ccccc1 | ? | ? | – | – | ? | ? | ? | – | ?
O=C1COc2ccc(-c3ccoc3)nc2CN1Cc1ccc(C(F)(F)F)cc1 | 79.4µM | 35.5µM | – | – | ? | 35.3µM | 35.3µM | – | 35.3µM
CCN(CC)C(=O)c1cc(-c2ccccc2C(F)(F)F)nc2c1cnn2C | – | · | · | · | ? | · | · | · | ·
CCc1cc(=O)n(CC(=O)Nc2ccc3c(c2)OCCO3)c(-c2cccc(F)c2)n1 | ? | ? | – | – | ? | ? | – | – | ?
COc1ccccc1NC(=O)Cn1c(-c2cccc(Cl)c2)nc(C)c(CCO)c1=O | – | – | – | – | ? | · | · | · | ·
O=C(c1ccc2nc[nH]c2c1)N1CCC(CO)(CCCc2ccccc2)CC1 | – | 11.2µM | – | – | 25.1µM | 24.3µM | 24.3µM | – | 21.7µM

Source: PubChem (National Center for Advancing Translational Sciences (NCATS))
